Screening data: PubChem, University of Kansas High Throughput Screening Laboratory
A selection: hits, their analogues and other compounds. The true share with any hit is near 3.5%.
mHTT-CaM PPI inh – mutant huntingtin-calmodulin interaction inhibitors – biochemical, AlphaScreen, primary screen. AlphaScreen His-mHTT/GST-CaM binding, luminescence. inhibition, % at 15 µM. 190,000 compounds, 3.6% hits
Pf apPOL inh – Pf-apPOL inhibitors, biochemical, fluorescence | AID 1794808, 2022 | Plasmodium falciparum apicoplast DNA polymerase (apPOL) | 210,000 compounds, 0.25% hits | inhibition, % at 10 µM | Recombinant Pf-apPOL, molecular beacon fluorescence, 1.5 h
A number is an active result; . = inactive; / = no result given. Cut-off read from the data, not from the text of the source: active = inhibition above about 50%; inactive = the rest.

SMILES | mHTT-CaM PPI inh | Pf apPOL inh
COc1ccc(CNC(=O)c2cc3c(n2C)CCN(Cc2ccccc2)C3)cc1OC | . | .
c1c(C2CCCCC2)n[nH]c1CN1CCCCC1 | . | .
CCc1ccc(-c2cc(O)cc3sc(=O)oc23)cc1 | 73 | .
CCc1cc(C2CCCN2C(=O)c2ccccc2F)on1 (stereo unspecified) | . | .
Cc1ccc(Cl)cc1NC(=O)N1CC2CCCN2c2ccccc21 (stereo unspecified) | . | .
Cc1ccc(CNC(=O)c2cn(-c3ccc(F)cc3)nn2)cc1 | . | .
Cc1c(-c2cc(N)n(C)n2)sc2ccc(Cl)cc12 | / | .
CCN(CC)c1ccc(N=Cc2c[nH]c3ccccc23)cc1 | 83 | .
CCCCNC(=O)OCCCN1CCC2(CCC(c3ccccc3)CC2)C1=O (stereo unspecified) | . | .
COc1ccccc1OCCOC(=O)Nc1ccccc1 | . | .
CC1=NN(c2ccccc2)C(=O)/C1=C/c1ccc(N)cc1 | 57 | .
CS(=O)(=O)N1CCCC(C(=O)Nc2nnc(-c3ccno3)o2)C1 (stereo unspecified) | 50 | .
CCN(CC)c1ccc(C=NCCc2ccccc2)c(O)c1 | 80 | .
CN(Cc1ccccc1)c1cc2c(c3c1ccn3C)C1CCC2O1 (stereo unspecified) | 71.8 | .
O=C(CN1C(=O)C(c2ccccc2)=NC12CCCCCC2)Nc1cccc(F)c1 | 52.0 | .
O=C(Nc1nnc(-c2cc(Cl)sc2Cl)o1)C1COc2ccccc2O1 (stereo unspecified) | 81.2 | .
CCc1ccc(O)c(N=Cc2cc3c(cc2Br)OCO3)c1 | . | .
O=C(CSC1CCCC1)N1CCC(c2nnc(-c3ccco3)o2)CC1 | 100 | .
Cc1c(C(=O)C(=O)NC2CC(C)CC(C)(C)C2)c2ccccc2n1C (stereo unspecified) | . | .
CC(C)n1cc2cc(C(=O)N3CCN(Cc4ccccc4F)CC3)sc2c1 | 60 | .
O=S(=O)(c1ccccc1)c1nc(-c2ccccc2F)oc1NCc1ccccc1 | . | .
Cc1cccc(N2C(=O)NC(=O)/C(=C\c3cn(CC(=O)N4CCOCC4)c4ccccc34)C2=O)c1 | . | .
CC(=O)N1CCN(C(=O)c2cnn(-c3ccccc3)c2C(C)C)CC1 | . | .
COc1cc(/C=C2\C(=O)NC(=O)N(c3ccc(C)cc3)C2=O)cc([N+](=O)[O-])c1O | . | .
CCCCC(=O)Nc1nnc(C2CC(=O)N(c3ccc(SC)cc3)C2)o1 (stereo unspecified) | . | .
SMILES | mHTT-CaM PPI inh | Pf apPOL inh
O=C1CCC([N+](=O)[O-])C(c2ccccc2OCc2ccccc2)N1 (stereo unspecified) | . | .
Cc1ccc(C2Nc3ccccc3NC3=C2C(=O)CC(c2ccccc2F)C3)cc1 (stereo unspecified) | . | .
O=C(Nc1ncccc1Cl)c1cccc(F)c1 | . | .
Cc1ccc(Nc2nc(-c3ccccc3)cs2)cc1Cl | 54 | .
c1cc2c3c(cccc3c1)NC1(CCCCCC1)N2 | 52.5 | /
O=C1CC2C=CCc3cccc(c32)CN1Cc1cccc(F)c1 (stereo unspecified) | 100 | .
Cn1nc(C(=O)NCc2ccccc2)c2c1CCN(C(=O)c1ccco1)C2 | . | .
O=C(Nc1ccc(F)cc1F)N1CCC2(CC1)Nc1ccccc1-n1cccc12 | 54 | .
O=C(O)c1ccc(-c2nc3ccc(-c4ccc5nc(-c6ccc(C(=O)O)cc6)[nH]c5c4)cc3[nH]2)cc1 | / | 86
Cc1ccc([C@H]2C[C@H](O)[C@@H](n3cc(COC(=O)c4ccccc4)nn3)CN2Cc2cccs2)cc1 | 99.7 | .
CC1C(=O)N(Cc2cn(CC3CCCCC3)nn2)CCS(=O)(=O)N1Cc1ccc(-c2ccc(F)cc2)cc1 (stereo unspecified) | 58 | .
CCC(=O)NCc1nc2c(n1C)CN(S(=O)(=O)c1ccc(F)c(F)c1)CC2 | . | .
COc1ccc(C2=NN(C(=O)c3cccc([N+](=O)[O-])c3)C(c3cccc([N+](=O)[O-])c3)C2)cc1 (stereo unspecified) | . | .
O=C1OCCN1C(=O)[C@H]1[C@H](c2ccc(F)cc2)C(c2ccc(F)cc2)=NN1c1ccc(Br)cc1 | 54 | .
CC(C)(Oc1ccc(Cl)cc1)C(=O)N1CCN(c2ccc(F)cc2)CC1 | 94 | .
COc1ccc(NC(=O)CC(NCCCO)C(=O)O)c(OC)c1 (stereo unspecified) | . | .
C=COCCNC(=O)Nc1ccc(F)cc1 | . | .
Cc1ccc(-n2cnc3cc(C(=O)NC4CCCC4)ccc32)c(C)c1 | . | .
C1=C(c2ccccc2)N2CCCCN=C2S1 | / | .
Fc1ccc(-c2nnn(Cc3c(F)cccc3Cl)n2)cc1 | . | .
CSc1nc(C)c(Cc2c(F)cccc2Cl)c(=O)[nH]1 | / | .
CCN1CCn2cc(C(=O)N3CCN(c4cc(C)ccc4C)CC3)nc2C1 | . | .
CN1CCc2cc(C(CNC(=O)Cc3cccc4ccccc34)N3CCOCC3)ccc21 (stereo unspecified) | 61 | .
COc1cccc2cc(C(=O)Nc3sc(-c4ccccc4)cc3C(N)=O)oc12 | . | .
CCOc1ccccc1NC(=O)c1c(NC(=O)CCC(=O)O)sc2c1CCCCC2 | . | .
SMILES | mHTT-CaM PPI inh | Pf apPOL inh
COc1cccc2c1Oc1[nH]c(-c3ccc(OC)c(OC)c3OC)nc(=S)c1C2 | . | .
Cc1cccc(NC(=O)Cc2nc(-c3ccccn3)n[nH]2)c1C | 99 | .
Cc1ccc(CN2CC(N3CCN(C)CC3)CS2(=O)=O)cc1 (stereo unspecified) | . | .
O=C(Nc1cccc(Cl)c1Cl)c1ccco1 | . | .
CCOc1ccc(NC(=O)COc2ccccc2)c([N+](=O)[O-])c1 | . | .
CC(C)NC(=S)NCCc1ccncc1 | / | .
CC(=O)Nc1ccc(SC[C@H](c2ccccc2)N2CCN(CCc3ccccc3)CCC2=O)cc1 | 98 | .
COc1ccc(C(=O)COc2ccc3c(C)c(-c4ccc(OC)c(OC)c4)c(=O)oc3c2)cc1 | . | .
O=C(CCc1ccccc1)Nc1nnc(SCC(=O)c2ccccc2)s1 | . | .
CC(CC(F)(F)F)C(=O)NC1CCc2[nH]c3ccc(Br)cc3c2C1 (stereo unspecified) | . | .
Cc1nc(-c2ccncc2)nc2c1CCC(=O)N2CC1CCCCC1 | . | .
CC1=NN(c2ccc(Cl)cc2)C(=O)C1 | 68.4 | .
CCC(=O)N1CCc2sc(S(=O)(=O)Nc3ccc(F)cc3)cc2C1 | 51 | .
CNCC(O)Cn1c2c(c3ccccc31)CCCC2 (stereo unspecified) | . | .
CC(=O)N(C1=C(N2CCCCC2)C(=O)c2ccccc2C1=O)c1ccccc1C | . | .
Fc1ccc(N2CCN(c3ncc4c(n3)CCN(Cc3ccccc3)C4)CC2)cc1 | . | .
CCSc1ccccc1C(=O)Nc1cccc2ccc(-n3ccnc3)nc12 | 82.1 | .
COCCNC(=O)c1cnn2c(C)c(Cc3cc(C)ccc3C)c(C)nc12 | . | .
Cc1cc(I)ccc1Nc1c([N+](=O)[O-])cc([N+](=O)[O-])c2cccnc12 | . | .
COC(=O)c1cnc2nc(C)ccc2c1Nc1cccc(Br)c1 | . | .
O=C(Cc1nc(-c2ccccn2)n[nH]1)NC1CCCC1 | 98 | .
Cc1ccc(Cl)cc1N1CCN(c2ncnc3c2nc2n3CCCCC2)CC1 | 99 | .
O=C(OCc1cn([C@@H]2C[C@H](c3ccccc3)N(C(=O)C3CCCCC3)C[C@H]2O)nn1)c1ccccc1 | . | .
COc1cc(NC(=O)C2CCN(c3nccnc3Oc3cccc(C)c3)CC2)cc(OC)c1 | . | .
CCn1ccc(C(=O)N2CCCC3(C2)Nc2ccccc2NC3=NCc2ccccc2)n1 (stereo unspecified) | . | .
